# The source made the active and inactive calls. Rule for the calls: active = hit-call score of the fitted dose curve at least 0.9, where 1 is the maximum; inactive = score below 0.9.
# Test: BSK_hDFCGF_SRB: Viability Assessment in the BioMAP Diversity Plus: hDFCGF Assay (AID 2283061)
# Settings: primary human foreskin fibroblasts
# Procedure: BSK_hDFCGF is a cell-based, multiplexed-readout assay that uses foreskin fibroblast, a human skin primary cell, with measurements taken at 24 hours after chemical dosing in a 96-well plate.BSK_hDFCGF_SRB is an assay component measured in the BSK_hDFCGF assay. It measures 0.1% sulforhodamine related to cell death using Sulforhodamine staining technology.Data from the assay component BSK_hDFCGF_SRB was analyzed into 1 assay endpoint. This assay endpoint, BSK_hDFCGF_SRB, was analyzed with bidirectional fitting relative to DMSO as the negative control and baseline of activity. Using a type of viability reporter, gain or loss-of-signal activity can be used to understand changes in the signaling. Furthermore, this assay endpoint can be referred to as a primary readout, because this assay has produced multiple assay endpoints where this one serves a signaling function. To generalize the intended target to other relatable targets, this assay endpoint is annotated to the cell morphology intended target family, where the subfamily is cell conformation.
# The levels of cell surface (or secreted, indicated by the prefix "s") biomarker endpoints were measured by ELISA. Overt cytotoxicity to cells in confluent adherent cultures (all systems other than the BT system) was assessed by measuring total protein levels using sulforhodamine B (SRB) staining in parallel cultures at the time of biomarker measurements, indicated as SRB endpoints. For proliferation assays for adherent cell types, individual cell types are cultured at sub-confluence and relative cell numbers quantified by SRB staining at time points optimized for each system (48 h: 3C and CASM3C systems; 72 h: BT and HDF3CGF systems; 96 h: SAg system). SRB was performed by staining cells with 0.1% SRB after fixation with 10% TCA and reading wells at 560 nm.Viability and proliferation of PBMC (T cells) was quantified by Alamar Blue reduction for the SAg and BT systems. For PBMC viability (referred to as PBMC Cytotoxicity within the assay endpoint names), cells were plated (75,000/well in a 96-well plate) and then chemical samples added for 1 h before addition of activators, SEB and TSST-1 (20 ng/mL final concentration each). Cells were incubated for 90 h. Then, Alamar Blue (20 uL/well) (Invitrogen, Cat DAL1100) was added for 6 h, and the plates were read with a fluorescence microplate reader at 546/580 nm (excitation/emission). For PBMC proliferation, cells were plated and activated as above but incubated for only 16 h prior to addition of Alamar Blue. Plates were read after 6 h.
Compound,outcome,AC50
CC(C)(C)OOC(C)(C)CCC(C)(C)OOC(C)(C)C,inactive,–
Cc1cccc(N)c1N,inactive,–
CCC[CH2][Sn]([Cl])([CH2]CCC)[CH2]CCC,–,0.148 µM (active)
Cn1cc(-c2ccccc2)c(=O)c(-c2cccc(C(F)(F)F)c2)c1,inactive,–
Nc1ccc(N=Nc2ccccc2)cc1,inactive,–
CN(C)C(=O)Nc1ccc(Cl)cc1,inactive,–
O=[N+]([O-])C(Br)(CO)CO,–,30.5 µM (active)
CC(O)CCO (stereo not given),inactive,–
CCCCC(CC)COC(=O)c1ccc(C(=O)OCC(CC)CCCC)c(C(=O)OCC(CC)CCCC)c1 (stereo not given),inactive,–
Nc1cc(Cl)cc(C(=O)O)c1Cl,inactive,–
Nc1ccc([N+](=O)[O-])cc1,inactive,–
Clc1ccc(C(c2ccc(Cl)cc2)C(Cl)(Cl)Cl)cc1,–,10.6 µM (active)
Cc1cc(N=Nc2ccccc2C)ccc1N,–,34.5 µM (active)
OCCCl,inactive,–
c1ccc2c(c1)oc1ccccc12,inactive,–
Oc1ccccc1Cl,inactive,–
CCCCCCCCCCCCCN1CC(C)OC(C)C1 (stereo not given),inactive,–
ClC1=C(Cl)C2(Cl)C3C(Cl)C=CC3C1(Cl)C2(Cl)Cl (stereo not given),–,11.2 µM (active)
O=C(Nc1ccccc1)c1ccccc1I,inactive,–
C[C@]12C=CC3=C4CCC(=O)C=C4CC[C@H]3[C@@H]1CC[C@@H]2O,inactive,–

Compound,outcome,AC50
Clc1ccc(Cl)c(Cl)c1,inactive,–
Cc1ccc(N)cc1,inactive,–
Cc1ccc(N)c(N)c1,inactive,–
CS(=O)(=O)NC(=O)c1cc(Oc2ccc(C(F)(F)F)cc2Cl)ccc1[N+](=O)[O-],inactive,–
O=C1CCCO1,inactive,–
C=CCc1ccc2c(c1)OCO2,inactive,–
[O-][Cl+]O,inactive,–
c1ccc(C2CO2)cc1 (stereo not given),inactive,–
O=C(O)C1C2CCC(O2)C1C(=O)O (stereo not given),inactive,–
N#CC(Br)(Br)C(N)=O,inactive,–
Clc1ccc(C(c2ccc(Cl)cc2)C(Cl)Cl)cc1,–,9.91 µM (active)
OCCCBr,inactive,–
Cc1ccc(N=C=O)cc1N=C=O,inactive,–
c1ccc2c(c1)-c1cccc3cccc-2c13,inactive,–
c1ccc(N=Nc2ccccc2)cc1,inactive,–
CC(C)(O)c1cnn2c(-c3ccc(F)c(-c4c(F)cccc4C#N)c3)cnc2n1,inactive,–
Nc1ccc(Oc2ccc(N)cc2)cc1,inactive,–
O=[N+]([O-])c1ccc(Oc2ccc(Cl)cc2Cl)cc1,inactive,–
CNC(=O)Oc1cccc2c1OC(C)(C)C2,inactive,–
[As]#[In],inactive,–
